# Records with an inconclusive call do not appear. Activity calls are given as the source filed them. How the source made its calls: active means hit-call score of the fitted dose curve at least 0.9, where 1 is the maximum; inconclusive means response in the unintended direction; inactive means score below 0.9.
# Columns and labels:
# [1] = ACEA_AR_agonist_AUC_viability: ACEA Biosciences xCELLigence Real-Time Cell Analysis on Androgen Receptor Agonism for Viability (AID 2283775);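 on AC50: viability read 80 hours after compound addition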
# Procedure, shortened: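 Read-out is area under the impedance curve at 80 h post-dose in 22Rv1 cells, with DMSO as baseline and signal loss taken as reduced viability. Compounds ran in duplicate from 100 uM final.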
# [2] = ACEA_AR_antagonist_AUC_viability: ACEA Biosciences xCELLigence Real-Time Cell Analysis on Androgen Receptor Antagonism for Viability (AID 2283776);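 further: 22Rv1 human prostate cancer cells growing on impedance electrode plates; area under impedance growth curve at 80 h after dosing as viability; hits lower the growth signal relative to DMSO meaning cytotoxicity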
# Procedure, shortened: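 Viability endpoint from label-free cell-index monitoring: 22Rv1 cultures treated with an eight-point 1:4 dilution series starting at 100 uM final, AUC at 80 h fitted against DMSO.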
# [3] = ACEA_ER_AUC_viability: ACEA Biosciences xCELLigence Real-Time Cell Analysis on Estrogen Receptor Agonism for Viability (AID 2283782);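 further: continuous compound exposure with impedance area under curve over 80 h; hit means loss of impedance signal meaning reduced cell growth or viability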
# Procedure, shortened: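 T-47D; phenol red-free RPMI1640 + 10% CS-FBS; 8 conc., 1:4 serial, max 100 uM final, ≤0.5% DMSO; n = 2; continuous exposure; impedance monitored to 80 h post-dose; AUC vs DMSO.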
# [4] = STM_H9_NormalizedViability: Cytotoxicity Assessment at 120 hours in the Stemina devTOX quickPredict H9 human embryonic stem cell (hESC)-based Assay (AID 2283784)
# Procedure, shortened: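 Undifferentiated H9 hESCs kept pluripotent were exposed to compound, with media and chemical replaced every 24h. CellTiter-Fluor protease-substrate fluorescence was background-corrected and normalized per plate to the 0.1% DMSO vehicle; signal loss indicates reduced viability.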
# AR (gene 367) [5] = biological target: AR (gene 367) (UniProt P10275); test: ACEA_AR_agonist_80hr: ACEA Biosciences xCELLigence Real-Time Cell Analysis on Androgen Receptor Agonism for Proliferation (AID 2283783);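 further: hits increase impedance growth signal above DMSO baseline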
# Sequence of AR (gene 367) (P10275 whole entry, looked up): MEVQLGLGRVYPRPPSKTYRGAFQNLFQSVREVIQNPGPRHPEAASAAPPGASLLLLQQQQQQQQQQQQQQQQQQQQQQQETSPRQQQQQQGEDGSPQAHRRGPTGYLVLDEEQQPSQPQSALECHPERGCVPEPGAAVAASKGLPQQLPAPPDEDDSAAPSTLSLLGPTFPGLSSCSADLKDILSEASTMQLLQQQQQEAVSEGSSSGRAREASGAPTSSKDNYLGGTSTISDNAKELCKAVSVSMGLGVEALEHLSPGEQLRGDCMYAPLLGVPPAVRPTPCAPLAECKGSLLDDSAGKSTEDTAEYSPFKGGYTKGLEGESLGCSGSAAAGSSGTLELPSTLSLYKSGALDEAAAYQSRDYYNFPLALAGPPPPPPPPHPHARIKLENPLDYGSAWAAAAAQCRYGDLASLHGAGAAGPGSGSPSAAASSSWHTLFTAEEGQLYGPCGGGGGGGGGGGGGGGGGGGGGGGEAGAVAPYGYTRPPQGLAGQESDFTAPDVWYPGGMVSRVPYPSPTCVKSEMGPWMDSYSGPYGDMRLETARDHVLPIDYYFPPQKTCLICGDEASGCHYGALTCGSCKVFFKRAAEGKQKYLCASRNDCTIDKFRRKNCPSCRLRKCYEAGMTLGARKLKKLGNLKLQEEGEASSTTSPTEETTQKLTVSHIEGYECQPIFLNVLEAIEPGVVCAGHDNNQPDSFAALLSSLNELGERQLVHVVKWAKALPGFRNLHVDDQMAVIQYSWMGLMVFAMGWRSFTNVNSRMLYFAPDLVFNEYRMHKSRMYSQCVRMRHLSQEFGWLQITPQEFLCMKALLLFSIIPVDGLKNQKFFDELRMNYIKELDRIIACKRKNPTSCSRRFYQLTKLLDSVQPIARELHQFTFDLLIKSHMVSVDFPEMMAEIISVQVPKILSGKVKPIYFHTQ
# Procedure, shortened: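 Androgen-driven proliferation in 22Rv1 cells is tracked as electrical impedance, taken 80 h after continuous exposure to compound (eight concentrations, 1:4 steps, maximum 100 uM final). Activity is fitted in the positive direction with DMSO as baseline.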
# AR (gene 367) [6] = biological target: AR (gene 367) (UniProt P10275); test: ACEA_AR_antagonist_80hr: ACEA Biosciences xCELLigence Real-Time Cell Analysis on Androgen Receptor Antagonism for Proliferation (AID 2283787);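 further: 22Rv1 human prostate cancer cells with growth followed by electrical impedance; hits lower the impedance growth signal relative to DMSO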
# Procedure, shortened: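 Growth-kinetic antagonist readout in 22Rv1 cells, taken 80 h after continuous compound exposure. Activity fitted as signal loss relative to DMSO negative control.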
smiles,measurement,setting,value
CC(C)N(C(=O)SCC(Cl)=C(Cl)Cl)C(C)C,AC50,[1],89.9 µM (active)
same,AC50,[2],81 µM (active)
same,AC50,[3],77.3 µM (active)
same,outcome,[4],inactive
COP(=O)(OC)C(O)C(Cl)(Cl)Cl (stereo not drawn),outcome,[1],inactive
same,AC50,[2],50 µM (active)
same,AC50,[3],76.5 µM (active)
CNC(=O)ON=C(C)SC,outcome,[1],inactive
same,outcome,[2],inactive
same,outcome,[3],inactive
CNC(=O)Oc1cccc2c1OC(C)(C)O2,outcome,[1],inactive
same,outcome,[2],inactive
same,outcome,[3],inactive
Cc1cc(C2CC2)nc(Nc2ccccc2)n1,AC50,[1],75.6 µM (active)
same,AC50,[2],64.2 µM (active)
same,AC50,[3],77.3 µM (active)
CCCSP(=O)(OCC)Oc1ccc(Br)cc1Cl (stereo not drawn),outcome,[1],inactive
same,outcome,[2],inactive
same,AC50,[3],38.6 µM (active)
CCOP(=S)(OCC)Oc1cc(C)nc(C(C)C)n1,outcome,[1],inactive
same,outcome,[2],inactive
same,AC50,[3],82 µM (active)
same,AC50,[4],87.1 µM (active)
CCc1cnc(C2=NC(C)(C(C)C)C(=O)N2)c(C(=O)O)c1 (stereo not drawn),outcome,[1],inactive
same,outcome,[2],inactive
C[Si](Cn1cncn1)(c1ccc(F)cc1)c1ccc(F)cc1,AC50,[1],60.4 µM (active)
same,AC50,[2],50 µM (active)
same,AC50,[3],76.2 µM (active)
same,AC50,[4],80.6 µM (active)
O=C(O)c1cc(Oc2ccc(C(F)(F)F)cc2Cl)ccc1[N+](=O)[O-],AC50,[1],50 µM (active)
same,outcome,[2],inactive
same,outcome,[3],inactive
CON=C(C(=O)OC)c1ccccc1CON=C(C)c1cccc(C(F)(F)F)c1,AC50,[1],26.4 µM (active)
same,AC50,[2],14.5 µM (active)
same,AC50,[3],90.5 µM (active)
same,outcome,[4],inactive
COP(=O)(NC(C)=O)SC (stereo not drawn),outcome,[1],inactive
same,outcome,[2],inactive
same,outcome,[3],inactive
CCCCN(CC)c1c([N+](=O)[O-])cc(C(F)(F)F)cc1[N+](=O)[O-],AC50,[1],60.9 µM (active)
same,AC50,[2],43.8 µM (active)
O=[N+]([O-])c1cc(C(F)(F)F)c(Cl)c([N+](=O)[O-])c1Nc1ncc(C(F)(F)F)cc1Cl,AC50,[1],8.38 µM (active)
same,AC50,[2],10.6 µM (active)
same,AC50,[3],3.24 µM (active)
same,AC50,[4],16.3 µM (active)
CCCCOC(=O)[C@@H](C)Oc1ccc(Oc2ccc(C#N)cc2F)cc1,AC50,[1],27.6 µM (active)
same,AC50,[2],62.3 µM (active)
same,outcome,[3],inactive
same,AC50,[4],93.9 µM (active)
COP(=O)(OC)SCn1c(=O)oc2cc(Cl)cnc21,AC50,[1],23.7 µM (active)
same,AC50,[2],17.2 µM (active)
same,AC50,[3],76.2 µM (active)
same,outcome,AR (gene 367) [5],inactive
same,AC50,AR (gene 367) [6],21.7 µM (active)
CCC(CC)Nc1c([N+](=O)[O-])cc(C)c(C)c1[N+](=O)[O-],AC50,[1],64.5 µM (active)
same,AC50,[2],50 µM (active)
same,AC50,[3],76.8 µM (active)
C=C(C)[C@H]1Cc2c(ccc3c2O[C@@H]2COc4cc(OC)c(OC)cc4[C@@H]2C3=O)O1,AC50,[1],0.284 µM (active)
same,AC50,[2],0.413 µM (active)
same,outcome,[3],inactive
same,outcome,AR (gene 367) [5],inactive
same,AC50,[4],0.515 µM (active)
same,AC50,AR (gene 367) [6],1.54 µM (active)
